High-throughput results (PubChem)
Nrf2 block – Nrf2 pathway inhibition; A549 ARE-Fluc reporter, luciferase luminescence, 18-24 h; Potency, µM (top dose mostly 46 µM), actives largely listed as inhibitors; 360,000 compounds, 2.1% hits; AID 504444; note: nearly all actives have a fitted effect of over 60% in size
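Nrf2 activity is the BugLite luminescence, read 15 min after reagent at room temperature, following CellTiter-Fluor cytotoxicity readout (30 min, 37C). Compound titrations were applied for 18-24 h to 5000 A549 ARE_Fluc cells/well in 5% FBS OPTI-MEM.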
Giardia killer – kills Giardia lamblia; 340,000 compounds, 0.15% hits; Giardia lamblia trophozoite viability; activity change, % at 7.66 µM, hits read low; AID 540267; in the data active = activity change below about -80%; inconclusive = between about -30% and that limit;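 note: parasites exposed to compound for two days anaerobically before the ATP read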
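Giardia trophozoites, 100 cells per well, were exposed to compounds for 48 hrs at 37 deg C under anaerobic conditions; viability was then read as ATP content by bioluminescence after 15-30 min at room temperature.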
KB-V1 MDR tox – KB-V1 MDR subline cytotoxicity; KB-V1 MDR cells viability, CellTiter-Glo, 72 h; Potency, µM (titrated, usually from 46.1 µM), hits mostly cytotoxic; 400,000 compounds, 3.4% hits; note: nearly all actives have a fitted effect of over 60% in size
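Drug-selected KB-V1 cells, grown in DMEM lacking phenol red with 10% FBS, receive compound titrations; after three days at 37 degrees C, surviving cell ATP is quantified by CellTiter-Glo luminescence and responses normalized and curve-fitted.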
KB-3-1 cytotox – kills parental KB-3-1 adenocarcinoma cells | KB-3-1 viability, CellTiter-Glo ATP luminescence, 72 h | Potency, µM (doses to about 46.1 µM), hits mostly cytotoxic | 400,000 compounds, 1.4% hits | AID 1347075; note: nearly all actives have a fitted effect of over 60% in size
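Screening of KB-3-1 cells (DMEM, 10% FBS, phenol-red free) ran from lowest to highest compound concentration; after 72 h at 37 °C viability was read luminescently and curves fitted.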
PI4K2A inh – blocks human PI4K2A kinase activity. activity change, negative = inhibition, % at 76.9 µM. Q9BTU6. 420,000 compounds, 0.13% hits. purified PI4K2A, ADP-Glo luminescence, 1 h; stronger effect = lower value. AID 1346378; in the data active = activity change below about -50%; inconclusive = mostly about -30% to -49%
Target sequence (Q9BTU6 whole entry, looked up): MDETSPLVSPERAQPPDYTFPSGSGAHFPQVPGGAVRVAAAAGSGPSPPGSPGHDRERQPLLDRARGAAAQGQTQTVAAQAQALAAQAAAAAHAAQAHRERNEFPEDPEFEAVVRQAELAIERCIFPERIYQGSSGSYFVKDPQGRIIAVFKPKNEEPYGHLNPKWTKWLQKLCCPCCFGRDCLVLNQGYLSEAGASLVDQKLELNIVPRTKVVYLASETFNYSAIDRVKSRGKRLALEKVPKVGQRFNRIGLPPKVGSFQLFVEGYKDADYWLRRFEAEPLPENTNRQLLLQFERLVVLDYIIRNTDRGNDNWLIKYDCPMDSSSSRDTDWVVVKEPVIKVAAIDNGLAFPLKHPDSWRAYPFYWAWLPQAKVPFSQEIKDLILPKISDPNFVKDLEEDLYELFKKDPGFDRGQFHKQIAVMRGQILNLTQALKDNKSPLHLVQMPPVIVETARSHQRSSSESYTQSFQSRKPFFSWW
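ADP-Glo luminescence measured ADP generated by PI4K2A enzyme (4 ug/mL before mixing) with 1.2 mM PI substrate (pre-mix) and 300 microM ATP (pre-mix). Tris pH7.5 buffer with MgCl2, Triton X-100; 1 h reaction at ambient temperature.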
A549 tox-1 – kills or reduces viability of A549 cells in Nrf2 counter-screen; A549 ARE-Fluc cells, CellTiter-Fluor viability, 18-24 h; AID 504648; 390,000 compounds, 0.16% hits; Potency, µM (top dose mostly 46 µM), actives largely listed as inhibitors
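Cytotoxicity counterscreen: CellTiter-Fluor fluorescence was measured in A549 ARE_Fluc cells after 18-24 h of compound exposure in a concentration series. The subsequent BugLite luminescent read reports ARE-luciferase activity.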
FLuc enzyme inh – blocks purified firefly luciferase in Nrf2 counterscreen | shares compounds with Nrf2 block | purified firefly luciferase, luminescence inhibition | Potency, µM (doses to about 57.5 µM), most hits filed as inhibitors | 1,400 compounds, 4% hits | AID 720522; note: nearly all actives have a fitted effect of over 65% in size
A549 tox-2 – A549 cytotoxicity, Nrf2 inhibitor counterscreen. shares compounds with Nrf2 block. A549 ARE-Fluc cells, cytotoxicity counterscreen. Potency, µM (highest dose often 46.1 µM), usual class: inhibitors. 1,400 compounds, 2% hits. AID 720523;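 note: cells exposed to compounds for 18 to 24 hours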
Nrf2 ARE inh – Nrf2 inhibition confirmed, A549 ARE-luciferase | Potency, µM (top dose mostly 46.1 µM), usual class: inhibitors | A549 ARE-firefly luciferase reporter, luminescence | 1,400 compounds, 74% hits | AID 720524 | shares compounds with Nrf2 block; note: nearly all actives have a fitted effect of over 65% in size
Hits are given with their value; - = inactive; ? = inconclusive; . = not tested or not shown. This is a sample that favours compounds with a hit; in the whole collection about 5.7% have one here. Unless noted, calls come from the whole dose curve; as a rule, active = well fitted curve in the direction sought with a large enough effect; inconclusive = small, poorly fitted or top-dose-only effect, or another doubt; inactive = no such curve, though single readings can be large; an effect the other way counts as inactive or inconclusive.

SMILES	Nrf2 block	Giardia killer	KB-V1 MDR tox	KB-3-1 cytotox	PI4K2A inh	A549 tox-1	FLuc enzyme inh	A549 tox-2	Nrf2 ARE inh
O=C(Oc1cccnc1)c1ccc([N+](=O)[O-])cc1Cl	1.03µM	-	-	-	-	-	-	?	.
CCn1nc(C)c(CNC(=O)c2ccc(OC3CCN(Cc4ccccn4)CC3)cc2)c1C	1.5µM	-	.	.	-	-	-	-	1.5µM
Cc1nn(-c2ccccc2)c(C)c1/C=N\N1CCN(Cc2ccccc2Cl)CC1	.	.	.	.	-	.	.	.	.
Cc1noc2ncnc(N3CCN(c4cccc(C(F)(F)F)c4)CC3)c12	8.2µM	.	.	.	-	-	-	-	8.2µM
O=C1C=CCC(/C=C/c2ccccc2)O1 (centres undefined)	2.6µM	-	?	?	-	-	-	?	1.3µM
O=C(NCC(c1ccco1)N1CCN(c2ccc(F)cc2)CC1)C(=O)NC1CCCC1 (centres undefined)	-	?	-	-	-	-	.	.	.
CN1CCN(C(=O)c2ccc3c(=O)n(Cc4ccc5c(c4)OCO5)c(=S)[nH]c3c2)CC1	-	-	.	.	.	-	.	.	.
Cc1ccc2c(c1)c(/C=C/c1cc[n+](C)cc1)c(C)n2C	3.7µM	-	-	?	-	?	-	?	6.5µM
COc1ccc(S[C@]2(C(=O)N3CCCC3)CC(=O)N(C(=O)Nc3ccc(C)c(Cl)c3)[C@@H]2c2ccc(OC)cc2)cc1	.	.	.	.	-	.	.	.	.
c1csc(CNc2ncnc3sccc23)c1	5.8µM	-	-	-	-	-	-	-	7.3µM
CC(=O)N/C(=C\c1ccccc1)C(=O)OCC(=O)NC1CCS(=O)(=O)C1 (centres undefined)	-	-	-	-	-	-	.	.	.
C=CCNc1ncnc2c1[nH]c1ccc(C)cc12	?	-	?	?	-	?	.	.	.
CC(C)OC(=O)C(C(=O)OC(C)C)=C1SC=CS1	.	.	.	.	-	.	.	.	.
CCOc1ccccc1CNC(=O)c1cnc2sc(N(CC)CC)nn2c1=O	?	.	.	.	-	-	.	.	.
Cc1ccc(C)c(N2CCN(C(=O)CCS(=O)(=O)c3ccc4c(c3)NC(=O)C(C)S4)CC2)c1 (centres undefined)	6.5µM	-	?	?	-	-	-	-	6.5µM
Cc1csc2nc(COC(=O)c3cccc(NC(=O)COc4ccccc4Cl)c3)cc(=O)n12	.	.	.	.	-	-	.	.	.
NC(=O)COC(=O)c1ccccc1Nc1ccc(SC(F)F)cc1	?	-	-	-	-	-	.	.	.
COc1ccccc1N1CCN(C(=O)c2c(C)noc2C)CC1	-	-	-	-	-	-	.	.	.
CC(=O)c1cccc(NC(=O)C2CCN(S(=O)(=O)c3ccc(C)cc3)CC2)c1	.	-	?	-	-	-	.	.	.
O=C(NN=C(c1ccccc1)c1ccccn1)c1ccccc1	5.2µM	-	?	?	-	?	-	6.5µM	.
COc1ccccc1Nc1nc(-c2sc(NC(=O)C(C)(C)C)nc2C)cs1	7.3µM	-	-	8.2µM	-	-	?	-	21µM
COc1cccc(/C=C/c2nc3ccccc3nc2/C=C/c2cccc(OC)c2OC)c1OC	.	.	-	?	.	.	.	.	.
O=C(Nc1cccc(-c2cn3ccccc3n2)c1)c1cnccn1	-	-	-	-	-	-	.	.	.
CNc1ccc(/C=C/c2ccccc2)cc1	.	.	-	?	.	.	.	.	.
O=C(N/N=C/c1ccc([N+](=O)[O-])s1)c1ccccc1Br	9.2µM	-96	?	-	-	?	?	-	5.8µM
SMILES	Nrf2 block	Giardia killer	KB-V1 MDR tox	KB-3-1 cytotox	PI4K2A inh	A549 tox-1	FLuc enzyme inh	A549 tox-2	Nrf2 ARE inh
COc1ccc(NC(=S)Nc2cccc3ccccc23)cc1OC	?	-	-	-	-	-	.	.	.
O=c1c2c(nc3c(-c4ccc(Cl)cc4)c[nH]n13)CCCC2	7.9µM	-	-	?	-	-	-	-	6.5µM
COc1ccc(CN(C)C(=O)c2cccc(NC(=O)CC3SC(N4CCCCC4)=NC3=O)c2)c(OC)c1 (centres undefined)	8.2µM	-	-	16.4µM	-	-	-	-	6.51µM
COc1ccc(C(=O)N/N=C(\c2ccccc2)c2ccccn2)cc1	8.2µM	-	0.65µM	-	-	?	-	-	?
CCN(C)c1nc(C)nc2c1nnn2Cc1ccccc1	.	.	.	.	-	.	.	.	.
CC(C)(C)CC(C)(C)c1ccc(O)c(CN2CCN(CCC#N)CC2)c1	?	-	?	-	-	?	.	.	.
CC1CCCCN1CCCOC(=O)c1ccc(OC2CCCCC2)cc1 (centres undefined)	.	.	.	.	-	.	.	.	.
Cc1ccc(NC2=CC(=O)C(=O)c3ccccc32)c(C)c1	?	-	?	?	?	-	.	.	.
O=S1(=O)c2c(cccc2N2CC[C@@H](O)C2)O[C@H]2CCN1C2	.	.	.	.	-	.	.	.	.
COc1ccc(Cn2cccc(NC(=O)Nc3cccc(C#N)c3)c2=O)cc1	5.2µM	-	4.1µM	-	-	-	-	-	?
CCCN(CC(=O)Nc1ccccc1C)C(=O)c1ccc(N2CCCC2=O)cc1	-	-	-	-	-	-	.	.	.
CCOc1cc(-c2cn(S(=O)(=O)c3cccc4nsnc34)nc2N)cc(OCC)c1OCC	.	-	-	-	-	-	.	.	.
CCN1/C(=C/c2sc(-c3ccccc3C)c[n+]2C)Sc2ccccc21	0.37µM	-	?	0.41µM	-	?	-	?	1.8µM
CC(=O)c1ccc(N2CCN(C(=S)Nc3ccc(Oc4ccccc4)cc3)CC2)cc1	6.5µM	-	?	-	-	?	-	-	8.2µM
CO[C@H]1/C=C/O[C@@]2(C)Oc3c(C)c(O)c4c(O)c(c(C=NN5CCN(C)CC5)c(O)c4c3C2=O)NC(=O)/C(C)=C\C=C\[C@H](C)[C@H](O)[C@@H](C)[C@@H](O)[C@@H](C)[C@H](OC(C)=O)[C@@H]1C	4.1µM	-	-	-	-	?	-	?	4.6µM
N#Cc1nc(N2CCCC2)nc(N2CCCC2)n1	5.2µM	-	-	?	-	-	-	-	13µM
Cc1ccc(C(=O)NNC(=O)CCCN2C(=O)/C(=C/c3ccccc3Cl)SC2=S)cc1	9.2µM	-	-	-	-	?	?	-	?
COC(=O)[C@]12C[C@H](CC(=O)NCC3CCCCC3)C(=O)N(Cc3ccc(Cl)cc3Cl)C1=C[C@H](C(C)(C)C)O[C@@H]2C	.	.	.	.	-	.	.	.	.
O=C(NCc1ccc(Cl)cc1)c1ccc(CSCc2cccc(Cl)c2)o1	.	.	-	-	-	-	.	.	.
CCCCNC(=O)C1CCCN1C(=O)Nc1ccc(Cl)cc1 (centres undefined)	.	.	.	.	-	.	.	.	.
Fc1ccc(NC(=S)N2CCCN(c3ccc(C(F)(F)F)cn3)CC2)c(F)c1	2.91µM	-	?	-	-	-	-	-	5.8µM
